These results are taken from the antibiotic and cytotoxicity screens of Wong et al. (2023).

SMILES strings stand for the structures. Hit rate of the full screen: of about 39,000 compounds, about 500 (1.3%) were called active. What follows is part of a selection rich in actives, with near analogues and random picks from the rest.

In this test the test system is S. aureus RN4220. Kind of test: growth inhibition call (relative growth <= 0.2). The settings on record: 50 µM.
On to `C[C@@H]1CN([C@H](C)CO)C(=O)Cc2cc(NC(=O)Nc3ccc(C(F)(F)F)cc3)ccc2O[C@@H]1CN(C)Cc1ccc(-c2ccccc2)cc1`, for which the growth inhibition call is “inactive”.
In the case of `CCC1OC(=O)C(C)C(OC2CC(C)(OC)C(O)C(C)O2)C(C)C(OC2OC(C)CC(N(C)C)C2O)C(C)(O)CC(C)C(=O)C(C)C(O)C1(C)O.CCCCCCCCCCCCCCCCCC(=O)O` (stereo not drawn) it was “inactive”; in that of `CC(C)C1=CC2=CCC3C(C)(C(=O)O)CCCC3(C)C2CC1` (stereo not drawn), “active”; in that of `CCNC(=O)C[C@@H]1CC[C@H](NC(=O)C2CCOCC2)[C@@H](CO)O1`, “inactive”.
In the case of `CC[C@H]1OC(=O)[C@H](C)[C@@H](O[C@H]2C[C@@](C)(OC)[C@@H](O)[C@H](C)O2)[C@H](C)[C@@H](O[C@@H]2O[C@H](C)C[C@H](N(C)C)[C@H]2O)[C@](C)(O)C[C@@H](C)[C@@H]2N[C@@H](COCCOC)O[C@H]([C@H]2C)[C@]1(C)O` it was “active”; in that of `Cc1noc(C)c1S(=O)(=O)N(C)C[C@@H]1Oc2ccc(NC(=O)NC(C)C)cc2CC(=O)N([C@@H](C)CO)C[C@@H]1C`, “inactive”; in that of `C[C@@H]1CCCCO[C@H](CN(C)C(=O)NC2CCCCC2)[C@H](C)CN([C@@H](C)CO)C(=O)c2cc(NS(=O)(=O)c3ccc(F)cc3)ccc2O1`, “inactive”.
In the case of `CN1CC2(COC2)OCCS1(=O)=O` it was “inactive”.
Take `N[C@@H]1CC[C@@H](c2ccc(Cl)c(Cl)c2)c2ccccc21`: the growth inhibition call was “active”.
As for `COc1ccc(S(=O)(=O)N(C)C[C@@H]2Oc3ccc(NC(=O)Cc4ccccc4)cc3CC(=O)N([C@@H](C)CO)C[C@@H]2C)cc1`, the entry is “inactive”; as for `[N-]=[N+]=NCCOCCNC(=O)CCCOc1ccc(CS(=O)c2nnc(-c3ccc(F)cc3)o2)nc1` (stereo not drawn), “active”.
For the molecule `C[C@@H]1CN([C@@H](C)CO)C(=O)c2cc(NS(=O)(=O)c3cn(C)cn3)ccc2O[C@@H](C)CCCCO[C@@H]1CN(C)S(=O)(=O)c1cccs1`, the growth inhibition call was “inactive”.
In the case of `C[C@@H]1CN([C@H](C)CO)C(=O)c2cc(NC(=O)C3CC3)ccc2O[C@@H]1CN(C)Cc1ccc(-c2ccccc2)cc1` it was “inactive”; in that of `C[C@H](CO)N1C[C@H](C)[C@@H](CN(C)C(=O)NC2CCCCC2)OCCCC[C@H](C)Oc2ccc(NC(=O)c3ccncc3)cc2C1=O`, “inactive”; in that of `CO[C@@H](CN(C)C(=O)C1CCOCC1)[C@H](C)CN(C(=O)Nc1ccc(C(F)(F)F)cc1)[C@@H](C)CO`, “active”.
In the case of `O=C(Nc1cc(Cl)ccc1Cl)c1cc(Br)ccc1NS(=O)(=O)c1ccc(Cl)c([N+](=O)[O-])c1` it was “active”.
`O=C(CCCN1CCC(O)(c2ccc(Cl)cc2)CC1)c1ccc(F)cc1`: the growth inhibition call is “inactive”.
In the case of `Cc1noc(C)c1S(=O)(=O)N(C)C[C@@H]1Oc2ccc(NC(=O)Cn3cnnn3)cc2CC(=O)N([C@H](C)CO)C[C@@H]1C` it was “inactive”; in that of `C[C@H]1CN([C@@H](C)CO)C(=O)c2cccc(NC(=O)Nc3ccc4c(c3)OCO4)c2O[C@@H]1CN(C)C(=O)Nc1ccc(C(F)(F)F)cc1`, “inactive”; in that of `Cn1c(=O)c2cn3ncccc3c2n(C)c1=O`, “inactive”.
As for `C[C@H]1CN([C@@H](C)CO)C(=O)c2cc(C#CCN(C)C)cnc2O[C@@H]1CN(C)C(=O)Nc1cccc(F)c1`, the growth inhibition call was “inactive”.
On to `Cc1noc(C)c1CO`, for which the growth inhibition call was “inactive”.
As for `C=c1ccc(S(=O)(=O)NC[C@@H](C)O)cc1=C1NN=C2c3ccccc3C(C)=NN21`, the growth inhibition call is “inactive”.
`Cn1cnc(CCNC(=O)C[C@H]2CC[C@@H]3[C@H](COC[C@@H](O)CN3C(=O)Nc3ccc(C(F)(F)F)cc3)O2)c1`: the growth inhibition call is “inactive”.
Consider `C[C@@H]1CCCCO[C@H](CN(C)S(=O)(=O)c2ccc(Cl)cc2)[C@@H](C)CN([C@H](C)CO)C(=O)c2cc(NS(=O)(=O)c3ccc(F)cc3)ccc2O1`, for which the growth inhibition call is “inactive”.
With `C[C@@H]1CCCCO[C@@H](CN(C)C(=O)Nc2ccccc2)[C@@H](C)CN([C@H](C)CO)C(=O)c2cc(NC(=O)Cc3ccccc3)ccc2O1`, the growth inhibition call was “inactive”.
Regarding `Cn1sc(=O)n(Cc2ccccc2)c1=O`, the growth inhibition call is “active”.
In the case of `O=C1OC(CN2CCOCC2)CN1N=Cc1ccc([N+](=O)[O-])o1` (stereo not drawn) it was “active”; in that of `Cc1noc(C)c1S(=O)(=O)Nc1cccc2c1O[C@@H](CN(C)S(=O)(=O)c1cccs1)[C@@H](C)CN([C@H](C)CO)C2=O`, “inactive”.
In the case of `O=S(=O)(O)c1cc(O)ccc1O` it was “inactive”; in that of `Cc1cccnc1[C@@H](NC(=O)C1CCN(Cc2ccc(Cl)c(Cl)c2)CC1)c1ccc(Cl)cc1`, “inactive”.
As for `COc1ccc(CNC(=O)C[C@@H]2CC[C@@H]3[C@H](COc4ccc(NC(=O)C5CC5)cc4C(=O)N3C)O2)cc1`, the entry is “inactive”.
Turning to `C=C[C@H]1CCC=C2C(=O)CCC[C@@H]21`, the growth inhibition call was “inactive”.
`Cc1ccccc1S(=O)(=O)N1[C@@H]2c3cccc(=O)n3C[C@H]1[C@H](CO)[C@H]2C(=O)N1CCOCC1`: the growth inhibition call is “inactive”.
As for `C[C@H](CO)N1C[C@H](C)[C@@H](CN(C)Cc2ccc(Oc3ccccc3)cc2)Oc2ccc(NS(=O)(=O)c3cccs3)cc2C1=O`, the entry is “inactive”; as for `CNC[C@@H]1Oc2ccc(NS(=O)(=O)c3cn(C)cn3)cc2C(=O)N([C@@H](C)CO)C[C@@H]1C`, “inactive”; as for `CO[C@@H](CN(C)C(=O)Nc1ccc(C(F)(F)F)cc1)[C@@H](C)CN(Cc1ccccc1Cl)[C@@H](C)CO`, “inactive”.
In the case of `C[C@@H]1CN([C@H](C)CO)C(=O)c2cc(NC(=O)CCN3CCOCC3)ccc2O[C@H]1CN(C)C(=O)Nc1ccc2c(c1)OCO2` it was “inactive”.
